Test results: PubChem BioAssay (EPA / NIEHS)
Activity calls are given as the source filed them. The calls were made as follows: active = hit-call score of the fitted dose curve at least 0.9, where 1 is the maximum; inactive = score below 0.9.

Key:
[1] = read-out: Human Leukocyte Antigen - DR isotype (HLADR), HLA-DRA (gene 3122); test: BSK_BE3C_HLADR: BioMAP Diversity Plus: BE3C Assay for Human Leukocyte Antigen - DR isotype (HLADR) Biomarker Activity (AID 2283032); conditions: primary human bronchial epithelial cells; actives raise or lower the signal
Outline: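 Cell-surface HLA-DR ELISA readout at 24 h after dosing in the BE3C primary human lung bronchial epithelial system; gain or loss of signal against DMSO, with parallel sulforhodamine B staining of total protein for overt cytotoxicity.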

[2] = read-out: Vascular cell adhesion molecule 1 (VCAM1), VCAM1 (gene 7412); test: BSK_4H_VCAM1: BioMAP Diversity Plus: 4H Assay for Vascular cell adhesion molecule 1 (VCAM1) Biomarker Activity (AID 2283033); conditions: primary human endothelial cells (HUVEC); actives raise or lower the signal;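 as to outcome: cell-surface VCAM-1 protein measured by ELISA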
Outline: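 VCAM-1 ELISA read 24 h after chemical dosing of HUVEC in the BioMAP 4H system, with gain or loss of signal fitted relative to DMSO. Parallel SRB staining (560 nm) checked overt cytotoxicity.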

[3] = read-out: Interferon-gamma inducible Protein 10 (IP10), CXCL10 (gene 3627); test: BSK_BE3C_IP10: BioMAP Diversity Plus: BE3C Assay for Interferon-gamma inducible Protein 10 (IP10) Biomarker Activity (AID 2283034); conditions: primary human bronchial epithelial cells; actives raise or lower the signal
Outline: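 IP-10 quantified by ELISA in human primary bronchial epithelial cell cultures at 24 hours post-dosing. Gain or loss of signal fitted relative to DMSO; parallel SRB staining assessed overt cytotoxicity.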

[4] = read-out: Transforming growth factor beta 1 (TGFb1), TGFB1 (gene 7040); test: BSK_BE3C_TGFb1: BioMAP Diversity Plus: BE3C Assay for Transforming growth factor beta 1 (TGFb1) Biomarker Activity (AID 2283036;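 also: TGF-b1 protein level measured by ELISA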); conditions: primary human bronchial epithelial cells; actives raise or lower the signal
Outline: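 ELISA readout of TGF-b1 from human lung bronchial epithelial primary cells, taken 24 h post-treatment. Gain or loss of signal fitted relative to DMSO baseline, with parallel SRB staining for overt cytotoxicity.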

[5] = read-out: Plasminogen activator inhibitor-1 (PAI1), SERPINE1 (gene 5054); test: BSK_BE3C_PAI1: BioMAP Diversity Plus: BE3C Assay for Plasminogen activator inhibitor-1 (PAI1) Biomarker Activity (AID 2283037); conditions: primary human bronchial epithelial cells; actives raise or lower the signal
Outline: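 PAI-1 was measured by ELISA in human primary bronchial epithelial cultures 24 h after chemical dosing, with cytotoxicity checked by SRB total-protein staining in parallel cultures. Activity was fitted in both directions relative to DMSO.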

[6] = read-out: urokinase plasminogen activator (uPA), PLAU (gene 5328); test: BSK_BE3C_uPA: BioMAP Diversity Plus: BE3C Assay for urokinase plasminogen activator (uPA) Biomarker Activity (AID 2283038); conditions: primary human bronchial epithelial cells; actives raise or lower the signal;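 also: uPA protein level quantified by ELISA in cell cultures; uPA read one day after compound addition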
Outline: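 ELISA read-out of uPA in human lung primary bronchial epithelial cultures, 24 h post-dosing. Gain or loss of signal fitted bidirectionally relative to DMSO baseline; cytotoxicity checked in parallel cultures via SRB total protein stain.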

[7] = read-out: Urokinase-type plasminogen activator receptor (uPAR), PLAUR (gene 5329); test: BSK_BE3C_uPAR: BioMAP Diversity Plus: BE3C Assay for Urokinase-type plasminogen activator receptor (uPAR) Biomarker Activity (AID 2283039); conditions: primary human bronchial epithelial cells; actives raise or lower the signal;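 also: cells exposed to compound for one day before measurement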
Outline: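 uPAR levels were measured by ELISA after 24 h compound treatment of primary human bronchial epithelial cells, fitted in both directions relative to DMSO. Parallel SRB staining served as the cytotoxicity read-out.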

[8] = read-out: Interleukin-6 (IL6), IL6 (gene 3569); test: BSK_CASM3C_IL6: BioMAP Diversity Plus: CASM3C Assay for Interleukin-6 (IL6) Biomarker Activity for (AID 2283040); conditions: primary human coronary artery smooth muscle cells; actives raise or lower the signal
[9] = read-out: Monokine induced gamma interferon (MIG), CXCL9 (gene 4283); test: BSK_BE3C_MIG: BioMAP Diversity Plus: BE3C Assay for Monokine induced gamma interferon (MIG) Biomarker Activity (AID 2283035); conditions: primary human bronchial epithelial cells; actives raise or lower the signal;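 also: MIG protein measured by ELISA in BE3C cultures after 24 h of dosing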
Outline: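 Dose cells (human primary bronchial epithelial), incubate 24 h, quantify MIG by ELISA, then fit concentration–response in both directions relative to DMSO control.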

Compound	outcome [1]	outcome [2]	outcome [3]	outcome [4]	outcome [5]	outcome [6]	outcome [7]	outcome [8]	AC50 [1]	AC50 [3]	outcome [9]	AC50 [2]	AC50 [8]
CC1(C)C(=O)N(Cl)C(=O)N1Cl	inactive	inactive	inactive	inactive	inactive	inactive	inactive	inactive	–	–	–	–	–
CCn1nc(C)c2c1C(=O)NCC(c1ccc(O)cc1)=N2	inactive	inactive	inactive	inactive	inactive	–	inactive	inactive	–	–	–	–	–
COCc1nnc(-c2ccc[n+]([O-])c2)n1-c1c(Cl)c(Cl)cc2[nH]c(=O)c(=O)[nH]c12	inactive	inactive	inactive	inactive	–	inactive	inactive	inactive	–	–	–	–	–
OCc1c[nH]c2ccccc12	–	inactive	–	inactive	–	–	inactive	inactive	3.97 µM (active)	5.95 µM (active)	–	–	–
NC(=O)N1c2ccccc2C=Cc2ccccc21	inactive	inactive	–	inactive	–	inactive	inactive	inactive	–	–	inactive	–	–
Cc1nc(-c2ccccn2)ncc1C(=O)Nn1cc(C)c2cc(F)ccc21	inactive	inactive	inactive	inactive	–	–	inactive	inactive	–	–	inactive	–	–
c1ccc(C(O[C@@H]2CCCN(CCc3ccc4c(c3)OCO4)C2)c2ccccc2)cc1	–	–	inactive	inactive	inactive	inactive	inactive	inactive	20 µM (active)	–	–	26.9 µM (active)	–
C[C@]12C=CC(=O)C=C1CC[C@H]1[C@@H]3C[C@@H](O)[C@](O)(C(=O)CO)[C@@]3(C)C[C@H](O)[C@@]12F	inactive	inactive	inactive	inactive	inactive	–	inactive	–	–	–	–	–	356 nM (active)
OCCOCCOCCO	inactive	inactive	inactive	inactive	inactive	inactive	inactive	inactive	–	–	–	–	–
OC(CCl)CCl	inactive	inactive	inactive	inactive	inactive	inactive	inactive	inactive	–	–	–	–	–
NC(=O)N(O)[C@@H]1COc2cc(OCc3ccccc3)ccc21	inactive	inactive	inactive	inactive	inactive	–	inactive	inactive	–	–	–	–	–
Cn1cc[nH]c1=S	inactive	inactive	inactive	inactive	–	–	inactive	inactive	–	–	inactive	–	–
O=S(=O)(O)CCC(F)(F)C(F)(F)C(F)(F)C(F)(F)C(F)(F)C(F)(F)F	inactive	inactive	inactive	–	inactive	inactive	inactive	inactive	–	–	–	–	–
OC[C@H]1O[C@@](CO)(O[C@H]2O[C@H](CO)[C@@H](O)[C@H](O)[C@H]2O)[C@@H](O)[C@@H]1O	inactive	inactive	inactive	inactive	inactive	–	inactive	inactive	–	–	–	–	–
O=C1CN(N=Cc2ccc([N+](=O)[O-])o2)C(=O)N1	inactive	inactive	inactive	inactive	–	inactive	inactive	inactive	–	–	–	–	–
CC(=O)c1ccccc1	inactive	inactive	inactive	inactive	inactive	–	inactive	inactive	–	–	–	–	–
OCC(CO)(CO)CO	inactive	inactive	inactive	inactive	inactive	inactive	inactive	inactive	–	–	–	–	–
CCOC(N)=O	inactive	inactive	inactive	inactive	–	inactive	inactive	inactive	–	–	–	–	–
C=CN1CCCC1=O	inactive	inactive	inactive	inactive	–	–	inactive	inactive	–	–	–	–	–
OCCC(F)(F)C(F)(F)C(F)(F)C(F)(F)F	inactive	inactive	inactive	–	–	inactive	inactive	inactive	–	–	inactive	–	–
NNC(=O)c1ccncc1	inactive	inactive	inactive	inactive	inactive	–	inactive	inactive	–	–	–	–	–
NCC(F)(F)C(F)(F)C(F)(F)C(F)(F)F	inactive	inactive	inactive	–	inactive	–	inactive	inactive	–	–	–	–	–
CNC(C)=O	inactive	inactive	inactive	inactive	–	–	inactive	inactive	–	–	–	–	–
